About 83,000 compounds went through this panel and 20% of them were active in at least one assay; those are over-represented in the sample as a whole.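 The endpoint reported here, percent growth, reads 100 for growth as untreated, 0 for no net growth and -100 for all cells dead.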 Values without a mark were called inactive. Calls of active or inactive are those of the source. How the source made its calls: active means growth percent below 10; inactive means the rest.

This test relates to SF-539 CNS. Kind of test: NCI-60 one-dose screen, 48 h (100 = growth as untreated, 0 = no growth, -100 = all killed). Conditions: 10 µM unless noted.
`COc1ccc(-c2cnc3ccnn3c2-c2cc(OC)c(OC)c(OC)c2)cc1`: the growth was -13.4% (active).

`COc1cc2cc(C(=O)Nc3ccccc3)c(N)nc2cc1OC`: the growth was 34.3%. For `O=C(C=P(c1ccccc1)(c1ccccc1)c1ccccc1)CCl`, the growth is -20% (active). `CCCCCCCCCCCCCCCCS(=O)(=O)Nc1cc(C(=O)NN)cc(C(=O)NN)c1`: the growth is 63.7%. As for `COS(=O)(=O)CCN(CCOS(C)(=O)=O)S(C)(=O)=O`, the growth was 91.2%. With `CCn1c(CN2CCN(Cc3ccccc3)CC2)nc2cc(NC(=O)c3cccs3)ccc21`, the growth is -69.8% (active). Consider `CC(=O)c1ccc(-n2c(-c3cc(-c4ccsc4)n[nH]3)n[nH]c2=S)cc1`, for which the growth is 97.5%. For the molecule `CCN(CC)Cc1cc(Nc2ccnc3cc(Cl)ccc23)cc(-c2ccc(Cl)cc2)c1O`, the growth is -25.6% (active). On to `O=C(NCC(c1ccsc1)N1CCCCCC1)c1ccc(C(F)(F)F)cc1` (stereo not given), for which the growth was 108%. Next, `COc1cc(NC(C)CCCN)c2ncccc2c1Oc1ccc(Cl)cc1` (stereo not given): 81.2%; `O=C(c1ccccc1)N(CCCCl)C(=O)N(CCCCl)C(=O)c1ccccc1`: 97.2%; `COc1ccc(C2=CC(c3ccc(OC)cc3Br)N3C=CSC3=N2)cc1` (stereo not given): 77.5%. Next, `CC(=O)c1nn(-c2ccccc2)/c(=N\N=C\c2coc3ccc(F)cc3c2=O)s1`: 94.4%; `O=C(c1ccc(C(F)(F)F)c(Cl)c1)N(Cc1ccc(Cl)cc1)c1ccc(-c2cc(C(F)(F)F)[nH]n2)c(O)c1`: 2.09% (active); `C/C(=N\OC(=O)Nc1cccc(Cl)c1)c1ccccc1`: 104%.

The record behind these values is PubChem BioAssay (NCI).
